Laboratory results published in PubChem BioAssay (NCATS).
Results filed as inconclusive are left out. Entries that show only a call come without a potency. Active and inactive are the calls of the source. The call rests on the fitted dose curve; in most records, active means well fitted inhibition curve with a large enough effect; inconclusive means small, poorly fitted or top-dose-only effect; inactive means flat fitted curve, though single readings scatter.

test system: CP256; experiment: qHTS profiling for inhibitors of Plasmodium falciparum proliferation (AID 504749); further: nearly all actives have a fitted effect of over 60% in size; settings: P. falciparum in erythrocytes, SYBR Green DNA, 72 h; series mostly up to 28.7 µM
How it was run: (§1)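 Quantitative HTS: compounds pinned into medium, infected erythrocytes added (0.3% parasitemia, 2.5% hematocrit), 72 h culture at 37 C under 5% CO2. Saponin/Triton lysis with SYBR Green I, overnight RT, then fluorescence read.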
Potency means the concentration at half of the fitted maximal effect.

Row | Structure (SMILES) | Potency
1 | CC/C=C\C/C=C\C/C=C\C/C=C\C/C=C\C/C=C\CCC(=O)O | inactive
2 | O=C(O)/C=C/c1ccccc1 | inactive
3 | CC(=O)Oc1cccc(C(=O)O)c1OC(C)=O | inactive
4 | CC(CNC(=O)c1cccnc1)NC(=O)c1cccnc1 (stereo not drawn) | inactive
5 | CN=C1C=CC(=C(c2ccc(N(C)C)cc2)c2ccc(N(C)C)cc2)C=C1 | 355 nM (active)
6 | CC/C(=C(/CC)c1ccc(OP(=O)(O)O)cc1)c1ccc(OP(=O)(O)O)cc1 | inactive
7 | ClC(Cl)Cl | inactive
8 | CCCCCCCCCCCCCCCCCC[N+](C)(C)CCC[Si](OC)(OC)OC | inactive
9 | Oc1cc(O)cc(O)c1 | inactive
10 | CC(=O)Nc1c(I)c(C(=O)O)c(I)c(N(C)C(C)=O)c1I | inactive
11 | CC(C)CCC[C@@H](C)[C@H]1CC[C@H]2[C@@H]3CC=C4C[C@@H](O)CC[C@]4(C)[C@H]3CC[C@]12C | inactive
12 | CCCCCCCCCCCCOCCCN | inactive
13 | CC(C)(C)c1ccc2c(S(=O)(=O)O)c(C(C)(C)C)ccc2c1 | inactive
14 | CCSc1ccc2c(c1)N(CCCN1CCN(C)CC1)c1ccccc1S2 | inactive
15 | c1ccc(-n2cnnn2)cc1 | inactive
16 | CN1CCC(OC(=O)C(Oc2ccc(Cl)cc2)Oc2ccc(Cl)cc2)CC1 | inactive
17 | CC(C)Cc1ccc([C@@H](C)C(=O)NS(C)(=O)=O)cc1 | inactive
18 | CCCc1ccc(C(=O)O)cc1 | inactive
19 | CNC(=O)c1c(I)c(C(=O)NCC(=O)Nc2c(I)c(C(=O)O)c(I)c(C(=O)NCCO)c2I)c(I)c(N(C)C(C)=O)c1I | inactive
20 | CC1CC(O)CC(C)(C)C1 (stereo not drawn) | inactive

Row | Structure (SMILES) | Potency
21 | C=Cc1ccc(S(=O)(=O)O)cc1 | inactive
22 | OCC1(CO)COC(C(Cl)(Cl)Cl)OC1 | inactive
23 | CC(C)(C)CC(C)(C)c1cc(Cc2cc(C(C)(C)CC(C)(C)C)cc(-n3nc4ccccc4n3)c2O)c(O)c(-n2nc3ccccc3n2)c1 | inactive
24 | O=C(O)c1ccc(OCCn2ccnc2)cc1 | inactive
25 | CC(C)c1ncc([N+](=O)[O-])n1C | inactive
26 | CN1c2c(nc(N)[nH]c2=O)NCC1CNc1ccc(C(=O)NC(CCC(=O)O)C(=O)O)cc1 (stereo not drawn) | inactive
27 | N=C(N)n1cccn1 | inactive
28 | N[C@H](CC(=O)O)C(=O)O | inactive
29 | NCC(O)CC(=O)O (stereo not drawn) | inactive
30 | CCN(CC)C(=O)c1cccnc1 | inactive
31 | CCOC(C)OCC | inactive
32 | FCOC(C(F)(F)F)C(F)(F)F | inactive
33 | CN[C@@H]1[C@H](O[C@H]2[C@H](O[C@H]3[C@H](O)[C@@H](O)[C@H](N=C(N)N)[C@@H](O)[C@@H]3N=C(N)N)O[C@@H](C)[C@]2(O)C=O)O[C@@H](CO)[C@H](O)[C@H]1O | inactive
34 | CC(C)[C@@H](N)C(=O)O | inactive
35 | O=C(O)COc1ccc(CCNS(=O)(=O)c2ccccc2)s1 | inactive
36 | CC(=O)Nc1ccc(OC(=O)c2ccccc2O)cc1 | inactive
37 | CC(C)O | inactive
38 | C=CC[C@@H]1/C=C(\C)C[C@H](C)C[C@H](OC)[C@H]2O[C@@](O)(C(=O)C(=O)N3CCCC[C@H]3C(=O)O[C@H](/C(C)=C/[C@@H]3CC[C@@H](O)[C@H](OC)C3)[C@H](C)[C@@H](O)CC1=O)[C@H](C)C[C@@H]2OC | 708 nM (active)
39 | Cc1cc(=O)c(C(=O)N[C@@H](C(=O)N[C@@H]2C(=O)N3C(C(=O)O)=C(CSc4nnnn4C)CS[C@H]23)c2ccc(O)cc2)c[nH]1 | inactive

test system: CP260; experiment: as above; settings: P. falciparum in erythrocytes, SYBR Green DNA, 72 h; series mostly up to 28.7 µM
How it was run: as §1

Row | Structure (SMILES) | Potency
40 | CC/C=C\C/C=C\C/C=C\C/C=C\C/C=C\C/C=C\CCC(=O)O | inactive
41 | O=C(O)/C=C/c1ccccc1 | inactive
42 | CC(=O)Oc1cccc(C(=O)O)c1OC(C)=O | inactive
43 | CC(CNC(=O)c1cccnc1)NC(=O)c1cccnc1 (stereo not drawn) | inactive
44 | CN=C1C=CC(=C(c2ccc(N(C)C)cc2)c2ccc(N(C)C)cc2)C=C1 | 224 nM (active)
45 | CC/C(=C(/CC)c1ccc(OP(=O)(O)O)cc1)c1ccc(OP(=O)(O)O)cc1 | inactive
46 | ClC(Cl)Cl | inactive
47 | CCCCCCCCCCCCCCCCCC[N+](C)(C)CCC[Si](OC)(OC)OC | inactive
48 | Oc1cc(O)cc(O)c1 | inactive
49 | CC(=O)Nc1c(I)c(C(=O)O)c(I)c(N(C)C(C)=O)c1I | inactive
50 | CC(C)CCC[C@@H](C)[C@H]1CC[C@H]2[C@@H]3CC=C4C[C@@H](O)CC[C@]4(C)[C@H]3CC[C@]12C | inactive
51 | CCCCCCCCCCCCOCCCN | inactive
52 | CC(C)(C)c1ccc2c(S(=O)(=O)O)c(C(C)(C)C)ccc2c1 | inactive
53 | CCSc1ccc2c(c1)N(CCCN1CCN(C)CC1)c1ccccc1S2 | inactive
54 | c1ccc(-n2cnnn2)cc1 | inactive
55 | CN1CCC(OC(=O)C(Oc2ccc(Cl)cc2)Oc2ccc(Cl)cc2)CC1 | inactive
56 | CC(C)Cc1ccc([C@@H](C)C(=O)NS(C)(=O)=O)cc1 | inactive
57 | CCCc1ccc(C(=O)O)cc1 | inactive
58 | CNC(=O)c1c(I)c(C(=O)NCC(=O)Nc2c(I)c(C(=O)O)c(I)c(C(=O)NCCO)c2I)c(I)c(N(C)C(C)=O)c1I | inactive
59 | CC1CC(O)CC(C)(C)C1 (stereo not drawn) | inactive

Row | Structure (SMILES) | Potency
60 | C=Cc1ccc(S(=O)(=O)O)cc1 | inactive
61 | OCC1(CO)COC(C(Cl)(Cl)Cl)OC1 | inactive
62 | CC(C)(C)CC(C)(C)c1cc(Cc2cc(C(C)(C)CC(C)(C)C)cc(-n3nc4ccccc4n3)c2O)c(O)c(-n2nc3ccccc3n2)c1 | inactive
63 | O=C(O)c1ccc(OCCn2ccnc2)cc1 | inactive
64 | CC(C)c1ncc([N+](=O)[O-])n1C | inactive
65 | CN1c2c(nc(N)[nH]c2=O)NCC1CNc1ccc(C(=O)NC(CCC(=O)O)C(=O)O)cc1 (stereo not drawn) | inactive
66 | N=C(N)n1cccn1 | inactive
67 | N[C@H](CC(=O)O)C(=O)O | inactive
68 | NCC(O)CC(=O)O (stereo not drawn) | inactive
69 | CCN(CC)C(=O)c1cccnc1 | inactive
70 | CCOC(C)OCC | inactive
71 | FCOC(C(F)(F)F)C(F)(F)F | inactive
72 | CN[C@@H]1[C@H](O[C@H]2[C@H](O[C@H]3[C@H](O)[C@@H](O)[C@H](N=C(N)N)[C@@H](O)[C@@H]3N=C(N)N)O[C@@H](C)[C@]2(O)C=O)O[C@@H](CO)[C@H](O)[C@H]1O | inactive
73 | CC(C)[C@@H](N)C(=O)O | inactive
74 | O=C(O)COc1ccc(CCNS(=O)(=O)c2ccccc2)s1 | inactive
75 | CC(=O)Nc1ccc(OC(=O)c2ccccc2O)cc1 | inactive
76 | CC(C)O | inactive
77 | C=CC[C@@H]1/C=C(\C)C[C@H](C)C[C@H](OC)[C@H]2O[C@@](O)(C(=O)C(=O)N3CCCC[C@H]3C(=O)O[C@H](/C(C)=C/[C@@H]3CC[C@@H](O)[C@H](OC)C3)[C@H](C)[C@@H](O)CC1=O)[C@H](C)C[C@@H]2OC | 794 nM (active)
78 | Cc1cc(=O)c(C(=O)N[C@@H](C(=O)N[C@@H]2C(=O)N3C(C(=O)O)=C(CSc4nnnn4C)CS[C@H]23)c2ccc(O)cc2)c[nH]1 | inactive
